# Calls of active or inactive are those of the source. Calls follow the shape of the dose curve; as a rule, active = well fitted curve in the direction sought with a large enough effect; inconclusive = small, poorly fitted or top-dose-only effect, or another doubt; inactive = no such curve, though single readings can be large; an effect the other way counts as inactive or inconclusive.
# Tests used:
# [1] = biological target: Alpha-galactosidase (Coffea arabica) (UniProt Q42656); experiment: Counterscreen for Glucocerebrosidase Inhibitors: qHTS Assay for Coffee Bean alpha-Galactosidase at pH 4.5 (AID 957); also: series mostly up to about 77 µM
# In short: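 Coffee bean alpha-galactosidase 2 nM, substrate 4-MU-alpha-Gal 80 uM, pH 4.5 citrate/Tween-20, 20 min RT. Cpd titration 0.7 nM–77 uM. Stop pH 10, fluorescence 365/440 nm; Hill-equation AC50.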
# [2] = biological target: Alpha-galactosidase (Coffea arabica) (UniProt Q42656); experiment: Counterscreen for Glucocerebrosidase Inhibitors: qHTS Assay for Coffee Bean alpha-Galactosidase at pH 5.9 (AID 998)
# In short: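 Green coffee bean enzyme (2 nM final) was incubated with compounds (0.7 nM–77 uM) and 4-methylumbelliferyl alpha-D-galactopyranoside (80 uM) in citrate buffer pH 5.9, 20 min at room temperature. High-pH stop; fluorescence 365/440 nm; AC50 from Hill fits.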
# Sequence of Alpha-galactosidase (Coffea arabica) (Q42656 whole entry, looked up): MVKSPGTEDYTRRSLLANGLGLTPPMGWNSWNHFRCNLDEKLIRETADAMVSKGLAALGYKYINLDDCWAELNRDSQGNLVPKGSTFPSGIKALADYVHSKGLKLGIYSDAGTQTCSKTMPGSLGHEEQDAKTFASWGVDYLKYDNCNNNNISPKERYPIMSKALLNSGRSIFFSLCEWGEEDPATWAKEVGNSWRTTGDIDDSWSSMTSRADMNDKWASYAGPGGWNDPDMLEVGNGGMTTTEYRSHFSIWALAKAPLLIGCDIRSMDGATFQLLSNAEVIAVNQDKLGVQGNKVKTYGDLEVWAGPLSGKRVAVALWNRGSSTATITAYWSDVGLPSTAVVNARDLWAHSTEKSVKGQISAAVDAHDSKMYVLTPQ
Compound,outcome [1],outcome [2]
N#C[C@@H](Cc1ccc(O)c(O)c1)C(=O)N1CCc2ccccc21,inactive,inactive
Cn1c(=O)c2c(nc(/C=C\c3cccc(Cl)c3)n2C)n(C)c1=O,inactive,inactive
CC(C)(C)NC[C@H](O)c1ccc(O)c(CO)c1,inactive,inactive
N[C@H](CCCP(=O)(O)O)C(=O)O,inactive,inactive
CN1[C@@H]2CC[C@H]1CC(OC(=O)[C@@H](CO)c1ccccc1)C2 (stereo not given in full),inactive,inactive
Cc1ccccc1CNc1ncnc2c1ncn2[C@@H]1O[C@@H](CO)[C@H](O)[C@@H]1O,inactive,inactive
CSc1nc(N)c2ncn([C@@H]3O[C@@H](COP(=O)(O)OP(=O)(O)OP(=O)(O)O)[C@@H](O)[C@H]3O)c2n1,inactive,inactive
Cc1ccc(/C(=C/CN2CCCC2)c2ccccn2)cc1,inactive,inactive
CCCN[C@@H](C)C(=O)Nc1ccccc1C,inactive,inactive
O=[N+]([O-])c1ccc(CSc2ncnc3c2ncn3[C@@H]2O[C@@H](CO)[C@@H](O)[C@H]2O)cc1,inactive,inactive
C[C@@H](CN1c2ccccc2Sc2ccccc21)N(C)C,inactive,inactive
CC(=O)O[C@]1(C(C)=O)CC[C@@H]2[C@@H]3C=C(Cl)C4=CC(=O)[C@H]5C[C@@H]5[C@]4(C)[C@H]3CC[C@]21C,inactive,inactive
CO/N=C(\C(=O)N[C@@H]1C(=O)N2C(C(=O)O)=C(COC(C)=O)CS[C@@H]12)c1csc(N)n1,inactive,inactive
CC[C@H](NC(C)C)[C@H](O)c1ccc(O)c(O)c1,inactive,inactive
CCCCOc1cc(C[C@@H]2CNC(=O)N2)ccc1OC,inactive,inactive
NC(=O)c1cc[n+](CC2=C(C(=O)O)N3C(=O)[C@@H](NC(=O)[C@H](c4ccccc4)S(=O)(=O)[O-])[C@@H]3SC2)cc1,inactive,inactive
CC(C)[C@H]1C(=O)C(C(N)=O)=C(O)[C@]2(O)C(=O)C3=C(O)c4c(O)ccc(N(C)C)c4C[C@H]3C[C@@H]12,inactive,inactive
OC[C@@H]1O[C@@H](n2cnc3c(Nc4ccccc4)ncnc32)[C@@H](O)[C@H]1O,inactive,inactive
Cn1cc(C(F)(F)F)nc1-c1ccc(OC[C@@H](O)CNCCOc2ccc(O)c(C(N)=O)c2)cc1,inactive,inactive
CCCCCCCCCC(=O)N[C@@H](CN1CCOCC1)[C@@H](O)c1ccccc1,inactive,inactive

Compound,outcome [1],outcome [2]
CN(C)CC[C@H](c1ccc(Br)cc1)c1ccccn1,inactive,inactive
COc1cccc2c1[C@@H]1CN(CCCCn3c(=O)[nH]c4c(sc5ncc(-c6ccccc6)nc54)c3=O)C[C@H]1CO2,inactive,inactive
CN1C(=O)CC[C@@H]1c1cccnc1,inactive,inactive
Oc1cc(O)cc(/C=C\c2ccc(O)c(O)c2)c1,inactive,inactive
N[C@H](CCCC(=O)O)C(=O)O,inactive,inactive
O=C1c2c(O)cc(O)cc2O[C@@H](c2ccc(O)c(O)c2)[C@H]1O,inactive,inactive
NCCC[C@@](N)(C(=O)O)C(F)F,inactive,inactive
O=C(OCCN1CCCCC1)c1c[nH]c2ccccc12,inactive,inactive
Cc1ccccc1[C@@H](OCCN(C)C)c1ccccc1,inactive,inactive
COc1c2c(nc3ccccc13)O[C@@H]([C@@](C)(O)CO)C2,inactive,inactive
CO[C@]1(NC(=O)CSCC#N)C(=O)N2C(C(=O)O)=C(CSc3nnnn3C)CS[C@H]21,inactive,inactive
CC(=O)/C(C)=N\O,inactive,inactive
CCCCC#Cc1nc(N)c2ncn([C@@H]3O[C@@H](C(=O)NCC)[C@H](O)[C@@H]3O)c2n1,inactive,inactive
O=C(O)/C=C\c1cnc[nH]1,inactive,inactive
Oc1ccc(/C=C\c2cc(O)cc(O)c2)cc1,inactive,inactive
C[C@@H]1C[C@@H]2[C@H]3CCC4=CC(=O)C=C[C@]4(C)[C@]3(F)[C@@H](O)C[C@@]2(C)[C@@]1(O)C(=O)CO,inactive,inactive
COc1ccccc1N1CCN(C[C@@H](O)COc2cccc3ccccc23)CC1,inactive,inactive
CCN1CCC[C@@H]1CNC(=O)c1cc(S(N)(=O)=O)ccc1OC,inactive,inactive
CC(=O)O[C@@H]1C[C@]2(C)[C@H](C[C@@H](O)[C@H]3[C@@]4(C)CC[C@@H](O)[C@@H](C)[C@@H]4CC[C@@]32C)/C1=C(\CCC=C(C)C)C(=O)O,inactive,inactive
CCCCCC[C@@H]([C@H](C)O)n1cnc2c(N)ncnc21,inactive,inactive

Compound,outcome [1],outcome [2]
C[C@@](N)(C(=O)O)c1ccc(C(=O)O)cc1,inactive,inactive
Cc1cn([C@H]2C[C@H](N=[N+]=[N-])[C@H](CO)O2)c(=O)[nH]c1=O,inactive,inactive
C[C@@H](CN1CCC(Cc2ccccc2)CC1)[C@H](O)c1ccc(O)cc1,inactive,inactive
CCCCC/C=C\C[C@H](O)/C=C\c1cccc(C[C@H](O)CCCCO)n1,inactive,inactive
O=C1O/C(=C\Br)CC[C@@H]1c1cccc2ccccc12,inactive,inactive
C[C@]12CC3CC(N)(C1)C[C@@](C)(C3)C2,inactive,inactive
CC(C)C[C@H](NC(=O)[C@@H](O)[C@@H](N)Cc1ccccc1)C(=O)O,inactive,inactive
OC[C@@H]1O[C@H](O)[C@@H](Cl)[C@H](O)[C@@H]1O,inactive,inactive
C[C@@H]1c2cccc(O)c2C(O)=C2C(=O)[C@@]3(O)C(O)=C(C(N)=O)C(=O)[C@@H](N(C)C)[C@@H]3[C@@H](O)[C@@H]21,inactive,inactive
CN(C)CC[C@@H](c1ccccc1)c1ccccn1,inactive,inactive
COc1cccc(OC)c1OCCNC[C@@H]1CSc2ccccc2O1,inactive,inactive
COC(=O)C1=C(C)NC(C)=C([N+](=O)[O-])[C@H]1c1ccccc1C(F)(F)F,inactive,inactive
CO/N=C(\C(=O)N[C@@H]1C(=O)N2C(C(=O)O)=C(CSc3nc(=O)c(O)nn3C)CS[C@@H]12)c1csc(N)n1,inactive,inactive
Cc1ccccc1N1CCN(S(=O)(=O)C[C@@]23CC[C@H](C[C@H]2NC(=O)[C@@H](N)CCS(C)(=O)=O)C3(C)C)CC1,inactive,inactive
O=C(/C=C\c1ccc(O)c(O)c1)OCCc1ccccc1,inactive,inactive
O=c1ccn([C@@H]2O[C@@H](COP(=O)(O)OP(=O)(O)O)[C@H](O)[C@@H]2O)c(=O)[nH]1,inactive,inactive
CN1CC[C@@]2(CCN3CCc4c(oc5ccccc45)[C@@H]3C2)N(C)C1=O,inactive,inactive
CCN(CC)CCC[C@H](C)Nc1c2ccc(Cl)cc2nc2ccc(OC)cc12,inactive,inactive
COCCc1ccc(OC[C@H](O)CNC(C)C)cc1,inactive,inactive
COc1ccc(NC(=O)/C=C\c2ccc(Cl)cc2)cc1,inactive,inactive
